From the supplement of paper PMC10849652
Of roughly 7,900 targets only a part is listed; those with a hit were picked by preference. About 0.6% of all pairs of compound and target were hits.

Experiments:
Assay in all cases: log2 fold change, soluble protein after heating vs DMSO (PISA); higher = thermal stabilisation; K562 cells, 10 uM, 30 min; active = over 0.2 and 3.5 SD of the protein, either way, in both replicates (recomputed)
[1] = compound: Cc1ccc(NC(=O)c2ccc(CN3CC[C@H](N(C)C)C3)c(C(F)(F)F)c2)cc1Nc1nccc(-c2cncnc2)n1 [bafetinib]
Procedure, shortened: (§1)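 Values are thermal stability changes relative to control samples and are taken from duplicates. They are stated as log2 fold changes. Before quantification by TMTpro 16plex LC-MS/MS with equalised channel sums, K562 cells at 2×10^6 cells/mL were treated with 10 μM compound for 30 min, heated in aliquots for 3 min across 48°C-58°C, pooled, extracted in PBS with 0.5% NP-40 at 4°C, and centrifuged at 21,000xg for 90 min to give the soluble supernatant.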

[2] = compound: Cc1cccc(CC(=O)N2CCc3c2ccc(-c2cn(C)c4ncnc(N)c24)c3F)n1
Procedure, shortened: as §1

[3] = compound: Cc1cn(-c2cc(NC(=O)c3ccc(C)c(Nc4nccc(-c5cccnc5)n4)c3)cc(C(F)(F)F)c2)cn1 [nilotinib]
Procedure, shortened: as §1

[4] = compound: Cc1nc(Nc2n[nH]c3c2CN(C(=O)N[C@H](CN(C)C)c2ccccc2)C3(C)C)c2sccc2n1
Procedure, shortened: as §1

[5] = compound: Cc1nc(Nc2ncc(C(=O)Nc3c(C)cccc3Cl)s2)cc(N2CCN(CCO)CC2)n1 [dasatinib]
Procedure, shortened: as §1

[6] = compound: Cc1ncc(-c2ccnc(Nc3ccc(S(C)(=O)=O)cc3)n2)n1C(C)C
Procedure, shortened: as §1

[7] = compound: Cn1cc(-c2ccc3c(c2)CCN3C(=O)Cc2cccc(C(F)(F)F)c2)c2c(N)ncnc21
Procedure, shortened: as §1

[8] = compound: Cn1cc(-c2ccc3nnc(C(F)(F)c4ccc5ncccc5c4)n3n2)cn1
Procedure, shortened: as §1

[9] = compound: Cn1cncc1[C@@](N)(c1ccc(Cl)cc1)c1ccc2c(c1)c(-c1cccc(Cl)c1)cc(=O)n2C [tipifarnib]
Procedure, shortened: as §1

[10] = compound: FC(F)(F)c1ccc(/C=C/c2nc(COc3ccc(CCCCn4ccnn4)cc3)co2)cc1 [mubritinib]
Procedure, shortened: as §1

[11] = compound: NC(=O)Nc1cc(-c2cccc(F)c2)sc1C(=O)N[C@H]1CCCNC1
Procedure, shortened: as §1

[12] = compound: NC(=O)c1cnc(N[C@@H]2CCCC[C@@H]2N)nc1Nc1cccc(-n2nccn2)c1
Procedure, shortened: as §1

[13] = compound: NC1(c2ccc(-c3nc4ccn5c(=O)[nH]nc5c4cc3-c3ccccc3)cc2)CCC1
Procedure, shortened: as §1

[14] = compound: NCC(=O)Nc1ccc(-n2nc(C(F)(F)F)cc2-c2ccc3c(ccc4ccccc43)c2)cc1
Procedure, shortened: as §1

[15] = compound: Nc1ccccc1NC(=O)c1ccc(CNC(=O)OCc2cccnc2)cc1 [entinostat]
Procedure, shortened: as §1

[16] = compound: O=C(CCCCCCC(=O)Nc1ccccc1)NO [vorinostat]
Procedure, shortened: as §1

[17] = compound: O=C(CCCCCCNC(=O)c1cnc(N(c2ccccc2)c2ccccc2Cl)nc1)NO [citarinostat]
Procedure, shortened: as §1

[18] = compound: O=C(O)c1ccc2c(c1)nc(Nc1cccc(Cl)c1)c1ccncc12 [silmitasertib]
Procedure, shortened: as §1

[19] = compound: O=C1NC(=O)C(c2cnc3ccccn23)=C1c1cn2c3c(cc(F)cc13)CN(C(=O)N1CCCCC1)CC2
Procedure, shortened: as §1

[20] = compound: c1cc(OCCN2CCCCC2)cc(-c2n[nH]c3ccc(-c4nnc[nH]4)cc23)c1
Procedure, shortened: as §1

Measured: log2 fold change

CCAR2 isoform 2 (UniProt Q8N163)
Chain of UniProt Q8N163 (Q8N163 whole entry, looked up): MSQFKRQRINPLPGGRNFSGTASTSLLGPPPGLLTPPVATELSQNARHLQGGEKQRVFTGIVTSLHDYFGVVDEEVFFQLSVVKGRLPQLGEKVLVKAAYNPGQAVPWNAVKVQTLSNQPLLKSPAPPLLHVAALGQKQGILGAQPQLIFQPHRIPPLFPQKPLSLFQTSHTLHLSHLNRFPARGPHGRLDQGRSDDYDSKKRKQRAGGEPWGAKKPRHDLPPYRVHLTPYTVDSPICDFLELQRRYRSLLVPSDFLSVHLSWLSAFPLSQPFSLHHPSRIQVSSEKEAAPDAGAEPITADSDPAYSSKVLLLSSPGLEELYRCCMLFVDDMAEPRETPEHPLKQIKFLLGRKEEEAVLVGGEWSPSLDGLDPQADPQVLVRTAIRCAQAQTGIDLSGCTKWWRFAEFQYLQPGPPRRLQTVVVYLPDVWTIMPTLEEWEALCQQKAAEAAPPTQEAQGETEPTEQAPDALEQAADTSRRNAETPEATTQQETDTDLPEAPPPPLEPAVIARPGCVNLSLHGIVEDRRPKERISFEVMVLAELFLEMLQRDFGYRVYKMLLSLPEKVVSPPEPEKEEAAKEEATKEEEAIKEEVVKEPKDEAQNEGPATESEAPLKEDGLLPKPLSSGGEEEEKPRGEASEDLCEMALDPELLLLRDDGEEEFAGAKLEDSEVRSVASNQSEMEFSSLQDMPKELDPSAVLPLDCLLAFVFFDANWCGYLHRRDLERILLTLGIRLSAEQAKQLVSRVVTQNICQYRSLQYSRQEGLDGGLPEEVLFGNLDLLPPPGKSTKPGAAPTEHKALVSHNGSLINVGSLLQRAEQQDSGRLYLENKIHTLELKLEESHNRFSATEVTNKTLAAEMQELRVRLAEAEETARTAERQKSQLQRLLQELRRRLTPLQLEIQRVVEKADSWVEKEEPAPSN
inactive: [1] 0.007 | [2] 0.01 | [3] -0.053 | [4] -0.023 | [5] -0.176 | [6] -0.157 | [7] -0.009 | [8] 0.042 | [9] 0.011 | [10] 0.031 | [11] -0.056 | [12] -0.106 | [13] -0.013 | [14] -0.088 | [15] 0.089 | [16] 0.168 | [17] 0.033 | [18] -0.039 | [19] -0.151 | [20] 0.033

CDC123 (UniProt O75794)
Chain of UniProt O75794 (O75794 whole entry, looked up): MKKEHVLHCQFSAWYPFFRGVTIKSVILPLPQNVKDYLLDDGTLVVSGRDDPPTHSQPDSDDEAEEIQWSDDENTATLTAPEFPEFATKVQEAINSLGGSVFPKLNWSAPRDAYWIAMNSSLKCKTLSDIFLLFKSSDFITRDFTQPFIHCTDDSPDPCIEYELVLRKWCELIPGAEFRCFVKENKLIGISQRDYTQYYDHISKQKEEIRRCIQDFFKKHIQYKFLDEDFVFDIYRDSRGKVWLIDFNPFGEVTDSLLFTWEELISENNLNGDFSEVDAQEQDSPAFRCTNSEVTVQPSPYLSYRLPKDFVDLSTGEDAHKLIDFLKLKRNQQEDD
inactive: [1] 0.015 | [2] -0.013 | [3] -0.084 | [4] 0.079 | [5] -0.032 | [6] 0.018 | [7] 0.029 | [8] -0.04 | [9] -0.031 | [10] -0.006 | [11] -0.029 | [12] 0.045 | [13] -0.077 | [14] -0.01 | [15] 0.026 | [16] 0.032 | [17] 0.045 | [18] -0.048 | [19] 0.011 | [20] -0.056

CHCHD2 (UniProt Q9Y6H1)
inactive: [1] -0.026 | [2] -0.002 | [3] 0.037 | [4] 0.029 | [5] 0.075 | [6] -0.086 | [7] 0.116 | [8] -0.02 | [9] -0.06 | [10] 0.04 | [11] -0.039 | [12] -0.011 | [13] 0.022 | [14] 0.012 | [15] -0.01 | [16] 0.005 | [17] 0.018 | [18] 0.009 | [19] -0.13 | [20] -0.008

CNOT1 (UniProt A5YKK6)
Chain of UniProt A5YKK6 (A5YKK6 whole entry, looked up): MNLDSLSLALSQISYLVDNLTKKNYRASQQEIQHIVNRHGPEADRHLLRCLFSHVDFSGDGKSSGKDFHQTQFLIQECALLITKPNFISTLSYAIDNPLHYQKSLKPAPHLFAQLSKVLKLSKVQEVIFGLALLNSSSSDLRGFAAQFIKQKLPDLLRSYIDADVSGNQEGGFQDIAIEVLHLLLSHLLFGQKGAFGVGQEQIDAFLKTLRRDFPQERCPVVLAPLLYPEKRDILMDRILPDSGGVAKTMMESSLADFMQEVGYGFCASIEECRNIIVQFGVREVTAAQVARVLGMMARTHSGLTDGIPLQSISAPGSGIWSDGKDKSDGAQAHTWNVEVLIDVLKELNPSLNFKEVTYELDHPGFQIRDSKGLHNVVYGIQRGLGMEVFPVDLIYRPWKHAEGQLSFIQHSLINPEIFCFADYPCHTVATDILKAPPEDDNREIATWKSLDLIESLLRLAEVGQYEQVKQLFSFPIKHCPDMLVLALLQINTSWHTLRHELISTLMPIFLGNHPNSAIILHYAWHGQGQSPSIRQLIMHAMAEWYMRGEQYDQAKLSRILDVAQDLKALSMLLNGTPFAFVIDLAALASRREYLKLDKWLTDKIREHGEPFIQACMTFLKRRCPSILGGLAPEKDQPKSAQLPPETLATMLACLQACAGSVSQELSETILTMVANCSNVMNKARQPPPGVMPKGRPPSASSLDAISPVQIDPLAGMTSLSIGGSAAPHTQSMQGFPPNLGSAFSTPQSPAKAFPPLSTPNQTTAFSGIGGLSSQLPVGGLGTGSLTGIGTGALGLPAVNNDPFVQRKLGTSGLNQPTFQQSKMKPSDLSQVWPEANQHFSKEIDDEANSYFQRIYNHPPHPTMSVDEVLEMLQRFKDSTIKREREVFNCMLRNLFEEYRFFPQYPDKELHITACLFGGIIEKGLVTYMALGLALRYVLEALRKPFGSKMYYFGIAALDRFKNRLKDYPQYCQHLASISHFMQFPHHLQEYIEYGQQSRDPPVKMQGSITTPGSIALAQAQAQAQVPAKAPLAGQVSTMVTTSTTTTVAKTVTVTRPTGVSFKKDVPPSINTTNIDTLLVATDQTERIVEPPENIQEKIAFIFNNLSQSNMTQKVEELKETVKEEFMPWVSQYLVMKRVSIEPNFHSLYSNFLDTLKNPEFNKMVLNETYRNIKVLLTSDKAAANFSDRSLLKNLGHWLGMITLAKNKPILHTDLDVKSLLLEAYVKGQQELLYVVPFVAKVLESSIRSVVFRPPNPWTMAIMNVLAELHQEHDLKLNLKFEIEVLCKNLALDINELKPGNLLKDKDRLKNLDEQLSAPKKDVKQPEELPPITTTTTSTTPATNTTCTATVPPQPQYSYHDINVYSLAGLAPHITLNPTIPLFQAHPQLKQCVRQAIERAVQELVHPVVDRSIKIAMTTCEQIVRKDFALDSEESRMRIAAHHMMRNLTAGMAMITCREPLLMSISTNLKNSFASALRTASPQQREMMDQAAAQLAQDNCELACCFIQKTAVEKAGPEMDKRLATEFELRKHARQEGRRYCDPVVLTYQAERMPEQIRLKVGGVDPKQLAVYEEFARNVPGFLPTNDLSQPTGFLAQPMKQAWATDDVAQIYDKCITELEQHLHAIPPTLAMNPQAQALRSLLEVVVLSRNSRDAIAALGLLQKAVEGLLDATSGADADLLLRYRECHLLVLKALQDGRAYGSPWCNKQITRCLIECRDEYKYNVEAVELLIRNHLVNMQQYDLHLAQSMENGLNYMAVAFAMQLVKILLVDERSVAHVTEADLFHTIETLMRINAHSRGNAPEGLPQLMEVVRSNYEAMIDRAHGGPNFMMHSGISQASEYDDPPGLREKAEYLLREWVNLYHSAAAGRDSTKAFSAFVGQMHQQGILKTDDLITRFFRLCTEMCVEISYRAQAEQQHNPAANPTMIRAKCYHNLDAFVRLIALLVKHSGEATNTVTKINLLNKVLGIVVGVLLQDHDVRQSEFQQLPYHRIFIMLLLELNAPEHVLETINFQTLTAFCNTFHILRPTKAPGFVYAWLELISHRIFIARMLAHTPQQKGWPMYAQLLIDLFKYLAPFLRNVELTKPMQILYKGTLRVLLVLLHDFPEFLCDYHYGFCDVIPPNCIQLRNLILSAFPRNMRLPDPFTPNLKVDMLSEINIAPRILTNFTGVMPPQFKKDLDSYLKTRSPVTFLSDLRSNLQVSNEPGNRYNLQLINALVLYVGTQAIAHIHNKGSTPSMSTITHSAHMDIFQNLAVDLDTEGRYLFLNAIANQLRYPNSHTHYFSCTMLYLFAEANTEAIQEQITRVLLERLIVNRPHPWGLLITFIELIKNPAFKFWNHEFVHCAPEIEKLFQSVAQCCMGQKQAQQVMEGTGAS
inactive: [1] 0.009 | [2] 0.033 | [3] -0.066 | [4] -0.058 | [5] -0.106 | [6] -0.014 | [7] 0.023 | [8] -0.035 | [9] -0.061 | [10] 0.052 | [11] 0 | [12] 0.01 | [13] -0.075 | [14] -0.026 | [15] 0.024 | [16] 0.035 | [17] 0.05 | [18] 0.055 | [19] 0.004 | [20] -0.032

CDC42BPB (UniProt Q9Y5S2)
inactive: [1] 0.22 | [2] -0.034 | [3] 0.062 | [4] -0.118 | [5] -0.029 | [6] 0.106 | [7] -0.054 | [8] -0.017 | [9] 0.094 | [10] 0.177 | [11] -0.205 | [12] 0.054 | [13] -0.254 | [14] -0.012 | [15] 0.155 | [16] 0.06 | [17] 0.085 | [18] -0.087 | [19] -0.057 | [20] -0.201

CIT isoform 4 (UniProt O14578)
inactive: [1] -0.01 | [2] 0.07 | [3] -0.049 | [4] -0.065 | [5] -0.064 | [6] -0.03 | [7] 0.006 | [8] -0.075 | [9] -0.009 | [10] 0.031 | [11] -0.072 | [12] -0.101 | [13] -0.108 | [14] 0 | [15] 0.025 | [16] 0.041 | [17] -0.222 | [18] 0.049 | [19] 0.049 | [20] 0.293

CLCN7 (UniProt P51798)
inactive: [1] -0.24 | [2] 0.083 | [3] -0.035 | [4] -0.012 | [5] -0.091 | [6] -0.111 | [7] 0.011 | [8] 0.049 | [9] 0.038 | [10] -0.02 | [11] -0.009 | [12] -0.162 | [14] -0.048 | [15] 0.07 | [16] 0.054 | [17] 0.107 | [18] 0.036 | [19] 0.021 | [20] -0.078
active: [13] -0.674

CNN2 (UniProt Q99439)
inactive: [1] -0.001 | [2] 0.052 | [3] -0.075 | [4] -0.074 | [5] -0.14 | [6] 0.006 | [7] 0.011 | [8] 0.044 | [9] -0.16 | [10] 0.051 | [11] -0.029 | [12] -0.031 | [13] -0.104 | [14] -0.052 | [15] 0.08 | [16] 0.029 | [17] 0.061 | [18] 0.062 | [19] -0.062 | [20] -0.026

CA1 (UniProt P00915)
active: [16] 0.221
inactive: [1] -0.017 | [2] -0.055 | [3] -0.004 | [4] -0.014 | [5] -0.007 | [6] 0.011 | [7] 0.029 | [8] -0.008 | [9] -0.011 | [10] 0.067 | [11] 0.01 | [12] 0.011 | [13] -0.013 | [14] 0.012 | [15] -0.011 | [17] 0.074 | [18] 0.013 | [19] -0.014 | [20] -0.029

CDK5 (UniProt Q00535)
Chain of UniProt Q00535 (Q00535 whole entry, looked up): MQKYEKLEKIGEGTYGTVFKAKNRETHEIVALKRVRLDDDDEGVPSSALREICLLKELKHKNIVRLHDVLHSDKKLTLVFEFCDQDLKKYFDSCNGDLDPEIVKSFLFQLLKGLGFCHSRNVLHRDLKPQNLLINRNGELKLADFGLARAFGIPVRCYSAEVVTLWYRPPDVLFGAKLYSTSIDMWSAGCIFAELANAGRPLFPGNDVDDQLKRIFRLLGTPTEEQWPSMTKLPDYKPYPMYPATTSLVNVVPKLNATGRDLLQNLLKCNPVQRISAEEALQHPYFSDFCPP
inactive: [1] -0.091 | [2] 0.035 | [3] -0.055 | [4] -0.142 | [5] -0.078 | [6] -0.034 | [7] -0.033 | [8] -0.031 | [9] -0.054 | [10] -0.103 | [11] -0.045 | [12] -0.01 | [13] -0.065 | [14] -0.082 | [15] 0.016 | [16] 0.007 | [17] 0.06 | [18] 0.016 | [19] -0.1 | [20] -0.05

CALB1 (UniProt P05937)
Chain of UniProt P05937 (P05937 whole entry, looked up): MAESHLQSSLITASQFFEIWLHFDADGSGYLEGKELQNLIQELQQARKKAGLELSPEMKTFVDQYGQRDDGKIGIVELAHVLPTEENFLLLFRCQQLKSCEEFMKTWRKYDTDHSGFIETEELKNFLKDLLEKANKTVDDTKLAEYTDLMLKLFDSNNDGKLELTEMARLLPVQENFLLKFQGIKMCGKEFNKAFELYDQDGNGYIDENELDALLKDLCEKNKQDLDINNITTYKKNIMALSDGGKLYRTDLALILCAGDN
inactive: [1] -0.076 | [2] -0.018 | [3] -0.018 | [4] 0.025 | [5] 0.014 | [6] -0.015 | [7] 0.013 | [8] 0.046 | [9] 0 | [10] 0.01 | [11] -0.029 | [12] -0.014 | [13] -0.161 | [14] -0.041 | [15] 0.022 | [16] -0.027 | [17] 0.062 | [18] 0.006 | [19] 0.016 | [20] -0.035

CELF2 isoform 3 (UniProt O95319)
inactive: [1] 0.014 | [2] -0.005 | [3] -0.001 | [4] 0.013 | [5] -0.005 | [6] 0.079 | [7] -0.022 | [8] -0.059 | [9] -0.062 | [10] -0.006 | [11] -0.047 | [12] 0.009 | [13] 0.017 | [14] -0.017 | [15] -0.048 | [16] -0.044 | [17] 0 | [18] 0.051 | [19] 0.102 | [20] -0.021

CHMP4B (UniProt Q9H444)
active: [11] 0.255
inactive: [1] -0.078 | [2] 0.061 | [3] -0.027 | [4] 0.007 | [5] 0.017 | [6] -0.023 | [7] 0.012 | [8] -0.013 | [9] 0.053 | [10] 0.051 | [12] -0.011 | [13] -0.065 | [14] -0.001 | [15] 0.108 | [16] 0.024 | [17] -0.044 | [18] -0.016 | [19] 0.014 | [20] 0.022

CHKA (UniProt P35790)
Chain of UniProt P35790 (P35790 whole entry, looked up): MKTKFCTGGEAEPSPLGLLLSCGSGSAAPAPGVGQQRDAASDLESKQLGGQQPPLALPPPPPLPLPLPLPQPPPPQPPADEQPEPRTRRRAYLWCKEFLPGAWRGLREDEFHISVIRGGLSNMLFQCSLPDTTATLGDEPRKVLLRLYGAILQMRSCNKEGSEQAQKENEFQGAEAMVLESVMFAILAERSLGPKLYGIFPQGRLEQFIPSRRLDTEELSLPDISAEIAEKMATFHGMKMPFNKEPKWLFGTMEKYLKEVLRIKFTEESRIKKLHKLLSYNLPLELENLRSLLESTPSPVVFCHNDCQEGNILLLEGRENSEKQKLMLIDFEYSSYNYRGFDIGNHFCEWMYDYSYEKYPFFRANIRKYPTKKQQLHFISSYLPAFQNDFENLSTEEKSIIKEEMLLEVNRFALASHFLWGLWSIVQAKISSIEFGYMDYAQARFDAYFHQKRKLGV
active: [12] -0.316
inactive: [1] 0.123 | [2] -0.023 | [3] 0.178 | [4] 0.149 | [5] 0.07 | [6] 0.088 | [7] -0.02 | [8] -0.081 | [9] -0.026 | [10] -0.024 | [11] 0.015 | [13] 0.014 | [14] 0.012 | [15] -0.023 | [16] -0.034 | [17] -0.055 | [18] 0.013 | [19] -0.011 | [20] -0.012

CBX1 (UniProt P83916)
inactive: [1] -0.037 | [2] -0.025 | [3] 0.141 | [4] -0.089 | [5] 0.084 | [6] -0.003 | [7] -0.034 | [8] 0.011 | [9] -0.039 | [10] 0.066 | [11] 0.02 | [12] -0.032 | [13] 0.025 | [14] 0.004 | [15] 0.017 | [16] -0.036 | [17] -0.035 | [18] 0.045 | [19] 0.006 | [20] -0.034

COX15 (UniProt Q7KZN9)
Chain of UniProt Q7KZN9 (Q7KZN9 whole entry, looked up): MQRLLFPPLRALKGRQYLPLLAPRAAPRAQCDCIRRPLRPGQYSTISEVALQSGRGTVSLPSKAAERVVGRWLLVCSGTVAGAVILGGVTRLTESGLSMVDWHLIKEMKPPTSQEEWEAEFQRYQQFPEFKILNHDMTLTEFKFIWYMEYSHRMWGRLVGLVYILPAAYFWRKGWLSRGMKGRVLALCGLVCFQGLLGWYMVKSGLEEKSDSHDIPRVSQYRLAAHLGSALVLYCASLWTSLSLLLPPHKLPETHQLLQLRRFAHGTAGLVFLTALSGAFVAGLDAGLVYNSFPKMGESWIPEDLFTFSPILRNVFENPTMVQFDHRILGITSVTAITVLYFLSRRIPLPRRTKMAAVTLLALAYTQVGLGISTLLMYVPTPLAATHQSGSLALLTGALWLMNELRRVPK
inactive: [1] 0.09 | [2] -0.02 | [3] -0.013 | [4] 0.02 | [5] 0.078 | [6] -0.034 | [7] 0.008 | [8] -0.023 | [9] 0.046 | [10] 0.038 | [11] 0.003 | [12] -0.009 | [13] -0.043 | [14] -0.013 | [15] 0.004 | [16] -0.017 | [17] 0.048 | [18] 0.022 | [19] 0.028 | [20] -0.064
